Test results: PubChem BioAssay AID1490 (National Center for Advancing Translational Sciences (NCATS), 2009)
Where “and” joins values, the source holds several entries; their conditions need not be identical. Equal values may be shown once. In all, about 310,000 compounds went through this assay and about 11,000 (3.5%) were called active. Roughly 4% stayed inconclusive and do not appear here. Calls follow the shape of the dose curve; as a rule, active = well fitted inhibition curve with a large enough effect; inconclusive = small, poorly fitted or top-dose-only effect, or another doubt; inactive = no such curve, though single readings can be large or run the other way. This excerpt belongs to a sample that is enriched for actives. Where a structure was tested more than once in an assay, its records may differ in their call.

molecular target: 4'-phosphopantetheinyl transferase ffp (Bacillus subtilis) (UniProt Q9F4F7); experiment: qHTS Assay for Inhibitors of Bacillus subtilis Sfp phosphopantetheinyl transferase (PPTase); details: Biochemical Sfp PPTase activity;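 also: the enzyme is Sfp with the accession as filed and its product quenches rhodamine fluorescence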;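 as to largest response in the series, negative = inhibition: 0% = enzyme reaction without inhibitor and -100% = no enzyme wells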
Procedure, shortened: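 Fluorescence-quenching assay with 15 nM Sfp, 5 uM rhodamine-CoA and 12.5 uM BHQ-2-labelled ybbR peptide in pH 7.6 Hepes/MgCl2 buffer. Enzyme was pre-incubated with compound for 15 min at room temperature. Rate was taken from the 30-min fluorescence change (525/598 nm).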
Potency is read from the fitted curve at half-maximal effect.

Compound | largest response in the series, negative = inhibition | Potency
CO[C@@H]1C[C@@H](C[C@H]2CC[C@H](C)[C@@H]([C@@H](C)C(=O)O)O2)O[C@]2(O[C@](C)([C@H]3CC[C@@](C)(C4OC([C@H]5O[C@@](O)(CO)[C@H](C)C[C@@H]5C)C[C@@H]4C)O3)C[C@H]2C)[C@@H]1C (some centres undefined) | 23.4% (inactive) | 
c1csc(CN2CC3(CCNCC3)C2)n1 | 12.2% (inactive) | 
O=c1c2ccccc2nc(-c2ccco2)n1-c1ccc(Br)cn1 | -3.04% (inactive) | 
CC(C)(C)c1ccc(OC(=O)N2CCCCC2)cc1 | -1.08% (inactive) | 
CCC1(c2ccccc2)C(=O)NC(=O)N(C)C1=O (centres undefined) | 9.18% (inactive) | 
COP(=O)(NS(=O)(=O)c1ccccc1)OC | 17.4% (inactive) | 
C[C@@H]1C[C@@H]2O[C@H]2/C=C\C=C\C(=O)Cc2c(Cl)c(O)cc(O)c2C(=O)O1 |  | 15.8 µM (active)
O=C(CCN1CCCCC1)NCC(=O)Nc1ccc(Br)cc1C(=O)c1ccccc1 | -17.5% (inactive) | 
COC1=C[C@]23CCCN2CCc2cc4c(cc2[C@@H]3[C@@H]1O)OCO4 | 1.35% (inactive) | 
Cc1ccc(-n2c(C)cc(/C=C3\C(=O)NC(=O)N(C)C3=O)c2C)cc1C | -19.1% (inactive) | 
CC(Cc1cccs1)NCc1ccc(Cl)cc1 (centres undefined) | 26% (inactive) | 
CN(C)CC1CCCCC1OC(=O)c1ccc(Cl)c(Cl)c1 (centres undefined) | -11.6% (inactive) | 
O=C(OCC1O[C@@H](OC(=O)c2cc(O)c(O)c(O)c2)[C@@H](OC(=O)c2cc(O)c(O)c(O)c2)[C@@H](OC(=O)c2cc(O)c(O)c(O)c2)[C@@H]1OC(=O)c1cc(O)c(O)c(O)c1)c1cc(O)c(O)c(O)c1 (some centres undefined) |  | 25.1 µM (active)
CN[C@@H]1C[C@H]2O[C@@](C)([C@@H]1OC)n1c3ccccc3c3c4c(c5c6ccccc6n2c5c31)C(=O)NC4 | 0.89% (inactive) and -25.9% (inactive) | 
COc1cc(C(=S)N2CCOCC2)ccc1O | 14.2% (inactive) | 
c1csc(CN2CCCC3(CCNCC3)C2)n1 | 3.74% (inactive) | 
CCCCCCCCCCCCN=C(N)N | -27% (inactive) | 
O=C(Nc1cccc(F)c1)N1CC[C@@]2(CCCN(C(=O)Oc3ccccc3)C2)C1 | -5.07% (inactive) | 
COc1ccccc1N1CCN(C(CNC(=O)Oc2ccccc2)c2cccnc2)CC1 (centres undefined) | 2.8% (inactive) | 
C[C@@]12CC[C@H]3[C@@H](CC[C@]4(O)C[C@H](O)CC[C@@]34C=O)[C@]1(O)CC[C@@H]2C1=CC(=O)OC1 | 17.6% (inactive) | 
C[C@@]12CCC3C(CC[C@@H]4CC(O)CC[C@@]34C)C1CCC2O (some centres undefined) | 7.22% (inactive) | 

Compound | largest response in the series, negative = inhibition | Potency
CCCCC/C=C\C/C=C\C/C=C\C/C=C\CCCCCC(=O)NCCO | -11.4% (inactive) and -19.7% (inactive) and 32% (inactive) | 25.1 µM (active)
CC(C)(Cc1c[nH]c2ccc(Cl)cc12)NCCOc1ccccc1OCC1CC1 | -25.3% (inactive) | 35.5 µM (active)
CN1CCN(C(=S)SCC(=O)Nc2ccc(Cl)cc2C(=O)c2ccccc2)CC1 | -8.26% (inactive) | 
OC(Cn1c2ccccc2c2ccccc21)C[n+]1ccccc1 (centres undefined) | 4.01% (inactive) | 
COC(=O)c1ccc2[se]c(CC3CCCCC3)c(I)c2c1 | -1.34% (inactive) | 
C=CCN1CCC2(C)c3cc(O)ccc3CC1[C@@H]2C (some centres undefined) | 3.98% (inactive) | 
CCC(C)C(=O)O[C@@H]1C[C@@]2(C)C(c3ccoc3)OC(=O)CC23OC2(C)O[C@@]14[C@@]1(C)C(CC(=O)OC)C5(C)CC1(O)C(O)(C5OC(=O)C1(C)OC1C)C(OC(C)=O)[C@@]34O2 (some centres undefined) | 3.31% (inactive) | 
O=C1CCc2cccc3c2N1CC3 | -2.12% (inactive) | 
Cc1ccc(N(C)C(=O)Oc2cccc3ccc(C)nc23)cc1 | 4.73% (inactive) | 
CN(C)C(=O)NC(O)C(Cl)(Cl)Cl (centres undefined) | 0.838% (inactive) | 
COc1cccc(N2C(=O)NC(=O)/C(=C\c3ccc([N+](=O)[O-])s3)C2=O)c1 |  | 31.6 µM (active)
CCCCCCCCc1[se]c2ccccc2c1Br | 14.5% (inactive) | 
O=c1oc2ccccc2c(O)c1C(c1ccccc1O)c1c(O)c2ccccc2oc1=O | 9.81% (inactive) | 
O=[N+]([O-])c1ccc(C2C3C(c4ccccc4)=NC4(CCCCC4)N32)cc1 (centres undefined) | -4.07% (inactive) | 
COc1ccccc1-c1[se]c2ccccc2c1I | -3.36% (inactive) | 
COc1cc(Cn2c(N)c(C(=O)NCc3ccco3)c3nc4ccccc4nc32)cc(OC)c1OC |  | 56.2 µM (active)
CC[N+](C)(CC)CCC[n+]1c(-c2ccccc2)c2cc(N)ccc2c2ccc(N)cc21 |  | 28.2 µM (active) and 50.1 µM (active)
CN(C)C(=O)Oc1ccc2c(c1)O/C(=C\c1ccccc1)C2=O | 2.07% (inactive) | 
CCOP(=S)(OCC)C(O)CCCCCn1c(=O)c(F)cn(C2CCCO2)c1=O (centres undefined) | 8.97% (inactive) | 
O=C(Nc1cccc2ccccc12)N1CCC2(CC1)OCCO2 | 0.463% (inactive) | 
O=C(O)c1ccccc1NC(=O)C1C2CCC(O2)C1C(=O)O (centres undefined) | 2.88% (inactive) | 

Compound | largest response in the series, negative = inhibition | Potency
Cc1ccc(-n2c(O)c(C=NCC3CCCO3)c(=O)[nH]c2=O)c(C)c1 (centres undefined) | -4.95% (inactive) | 
COc1ccc(CCn2c(O)c(C=NCCCn3ccnc3)c(=O)[nH]c2=O)cc1OC | 15.8% (inactive) | 
COC1CC(OC2CC[C@@]3(C=O)C4CC[C@]5(C)C(C6=CC(=O)OC6)CC[C@@]5(O)C4CC[C@]3(O)C2)OC(C)C1O (some centres undefined) | 2.96% (inactive) | 
Cc1ccc(S(=O)(=O)N(C)c2ccc(C(=O)NCC3(N(C)C)CCCCC3)cc2)cc1 | 13.3% (inactive) | 
COc1ccccc1NC(=O)N1C[C@@H]2C[C@@H](C1)c1cccc(=O)n1C2 | 13.6% (inactive) | 
O=c1c2ccccc2nc(/C=C/c2ccc(F)cc2)n1-c1ccccc1O | -2% (inactive) | 
CC(=NC1CCN(Cc2ccccc2)CC1)c1c(O)n(C)c(=O)n(C)c1=O | 8.13% (inactive) | 
CCCCC/C=C\C/C=C\C/C=C\CCCCCCC(=O)NCCO | -6.26% (inactive) and -18.5% (inactive) and 24.4% (inactive) | 
C1CC[C@H]([C@@]23C[C@H](C[C@H]4CCCN[C@H]42)[C@@H]2CCCCN2C3)NC1 | 15.7% (inactive) | 
Cc1cccc(N2C(=O)NC(=O)/C(=C\c3cnn(-c4ccccc4)c3)C2=O)c1 |  | 39.8 µM (active)
O=C1NC(=O)N(c2ccc(F)cc2)C(=O)/C1=C/c1ccc2c(c1)CCCN2Cc1ccccc1 |  | 44.7 µM (active)
CCOC(=O)c1c(N)n(Cc2ccccc2)c2nc3ccccc3nc12 | 13.5% (inactive) | 
CCCCC/C=C\C/C=C\C/C=C\C=C\[C@H](CCCC(=O)O)OO | 1.29% (inactive) and 7.78% (inactive) | 
O=C1NC(=O)N(Cc2ccco2)C(=O)/C1=C\c1cccn1CCOc1ccccc1 |  | 20 µM (active)
CC12CN3CC(C)(CN(C1)C3c1cccs1)C2 (centres undefined) | 10.2% (inactive) | 
CCc1nnc(NS(=O)(=O)c2ccc(N=Cc3c(O)n(-c4ccccc4)c(=O)[nH]c3=O)cc2)s1 | -8.17% (inactive) | 
N#CC(C#N)=Cc1cc(O)c(O)c([N+](=O)[O-])c1 | -27.4% (inactive) and 8.16% (inactive) | 
Cc1cccc(-n2c(C)nc3cc(C(=O)N4CCC5(CC4)OCCO5)ccc32)c1 | 8.78% (inactive) | 
O=C1NC(=O)C(C/C=C/c2ccccc2)C(=O)N1 |  | 70.8 µM (active)
CN(c1ccccc1)c1ccc([N+](=O)[O-])c2nonc12 | -10.3% (inactive) | 
C[C@@H]1C[C@H]2CC[C@H](O2)[C@H](C)C(=O)O[C@@H](C)C[C@@H]2CC[C@@H](O2)[C@@H](C)C(=O)O[C@H](C)C[C@H]2CC[C@H](O2)[C@H](C)C(=O)O[C@@H](C)C[C@@H]2CC[C@@H](O2)[C@@H](C)C(=O)O1 | 6.1% (inactive) | 

Compound | largest response in the series, negative = inhibition | Potency
CCN(CC)c1nc(C)cc(OP(=S)(OC)OC)n1 | 6.37% (inactive) | 
CC(=C1C(=O)c2ccccc2C1=O)N1CCN(CCN=Cc2c(O)n(C)c(=O)n(C)c2=O)CC1 | 10.2% (inactive) | 
COc1ccc(C2Oc3c(I)c(OC)cc(OC)c3CC2O)cc1OC (centres undefined) | -16.3% (inactive) | 
Cc1ccc(-c2nn(CCC#N)cc2C(=O)O)cc1C | 25.7% (inactive) | 
Clc1ccc([C@@H]2C[C@H]3CC[C@@H]2N3)cn1 | 9.37% (inactive) | 
C[C@H]1CC[C@@]2(NC1)O[C@@H]1C[C@H]3[C@@H]4CC=C5C[C@@H](O)CC[C@]5(C)[C@@H]4CC[C@]3(C)[C@@H]1[C@@H]2C | 7.1% (inactive) | 
CCC(=O)CC(c1ccc([N+](=O)[O-])cc1)c1c(O)c2ccccc2oc1=O (centres undefined) | 6.92% (inactive) | 
BrC1C(Br)C(Br)C(Br)C(Br)C1Br (centres undefined) |  | 79.4 µM (active)
c1ccc(CCCCN2CCC(c3ccccc3)CC2)cc1 | -6.46% (inactive) and 2.8% (inactive) | 
CN(C)C[C@H]1CCCC[C@]1(O)c1cccc(O)c1 | 5.94% (inactive) | 
CC(=O)Oc1ccccc1C(=O)Nc1ncc([N+](=O)[O-])s1 | -19.7% (inactive) | 50.1 µM (active)
CC(C)(c1ccc(OC[C@@H]2CO2)cc1)c1ccc(OC[C@H]2CO2)cc1 | -26.3% (inactive) | 
C=CCN1C(=O)C2(C(C(=O)OCC)=C(N)Oc3c2c(=O)oc2ccccc32)c2ccccc21 (centres undefined) | -13.3% (inactive) | 
CNC(=O)Nc1ccc(C(O)(C(=O)OC)C(F)(F)F)cc1 (centres undefined) | 6.69% (inactive) | 
COc1cc(-n2c(=S)[nH]c3ccc(C)cc3c2=O)c(Cl)cc1Cl | 4.46% (inactive) | 
CC(=O)c1c(O)n(C2CCCCCC2)c(=O)[nH]c1=O | 6.22% (inactive) | 
COc1ccc(CNCCc2ccc3c(c2)OCO3)c(OC)c1OC | -17.5% (inactive) | 
CCNC[C@H](O)c1cccc(O)c1 | 18.1% (inactive) | 
